39 molecules from PubChem BioAssay (EPA / NIEHS) can be followed below.

Structures are written as SMILES. Values joined by “and” are separate entries in the source; they are usually repeats but may differ in a detail not shown here. Identical values can stand only once. A structure can be active in one record and inactive in another. Active and inactive are the calls of the source. How the source made its calls: active means hit-call score of the fitted dose curve at least 0.9, where 1 is the maximum; inactive means score below 0.9.

Read-out in the assay: Human Leukocyte Antigen - DR isotype (HLADR), HLA-DRA (gene 3122)
Kind of assay: BSK_BE3C_HLADR: BioMAP Diversity Plus: BE3C Assay for Human Leukocyte Antigen - DR isotype (HLADR) Biomarker Activity (AID 2283032). The conditions noted are these: primary human bronchial epithelial cells; actives raise or lower the signal. As to the method: BSK_BE3C is a cell-based, multiplexed-readout assay that uses bronchial epithelial cell, a human lung primary cell, with measurements taken at 24 hours after chemical dosing in a 96-well plate.BSK_BE3C_HLADR is an assay component measured in the BSK_BE3C assay. It measures HLA-DR antibody related to regulation of gene expression using ELISA technology.Data from the assay component BSK_BE3C_HLADR was analyzed into 1 assay endpoint. This assay endpoint, BSK_BE3C_HLADR, was analyzed with bidirectional fitting relative to DMSO as the negative control and baseline of activity. Using a type of binding reporter, gain or loss-of-signal activity can be used to understand changes in the signaling as they relate to the gene HLA-DRA. Furthermore, this assay endpoint can be referred to as a primary readout, because this assay has produced multiple assay endpoints where this one serves a signaling function. To generalize the intended target to other relatable targets, this assay endpoint is annotated to the cell adhesion molecules intended target family, where the subfamily is MHC Class II.
The levels of cell surface (or secreted, indicated by the prefix "s") biomarker endpoints were measured by ELISA. Overt cytotoxicity to cells in confluent adherent cultures (all systems other than the BT system) was assessed by measuring total protein levels using sulforhodamine B (SRB) staining in parallel cultures at the time of biomarker measurements, indicated as SRB endpoints. For proliferation assays for adherent cell types, individual cell types are cultured at sub-confluence and relative cell numbers quantified by SRB staining at time points optimized for each system (48 h: 3C and CASM3C systems; 72 h: BT and HDF3CGF systems; 96 h: SAg system). SRB was performed by staining cells with 0.1% SRB after fixation with 10% TCA and reading wells at 560 nm.Viability and proliferation of PBMC (T cells) was quantified by Alamar Blue reduction for the SAg and BT systems. For PBMC viability (referred to as PBMC Cytotoxicity within the assay endpoint names), cells were plated (75,000/well in a 96-well plate) and then chemical samples added for 1 h before addition of activators, SEB and TSST-1 (20 ng/mL final concentration each). Cells were incubated for 90 h. Then, Alamar Blue (20 uL/well) (Invitrogen, Cat DAL1100) was added for 6 h, and the plates were read with a fluorescence microplate reader at 546/580 nm (excitation/emission). For PBMC proliferation, cells were plated and activated as above but incubated for only 16 h prior to addition of Alamar Blue. Plates were read after 6 h.
As to `[N-]=[N+]=[N-]`, the outcome was inactive.

Turning to `CC(C)Nc1ccc(Nc2ccccc2)cc1`, the AC50 is 9.07 µM (active).

Regarding `O=C(O)C1C(C(=O)O)C2(Cl)C(Cl)=C(Cl)C1(Cl)C2(Cl)Cl` (stereo not given), the outcome was inactive.

As to `CCCCC(CC)COP(=O)(Oc1ccccc1)Oc1ccccc1` (stereo not given), the AC50 was 20 µM (active).

As for `CC(C)(C)c1ccc(O)cc1`, the outcome was inactive.

As for `Nc1cc2c3c(c1)C(c1ccccc1)=N[C@@H](NC(=O)c1cccnc1)C(=O)N3CC2`, the result was inactive.

On to `OCC(F)(F)OC(F)(F)C(F)(F)OC(F)(F)CO`, for which the outcome was inactive.

Regarding `CCC(C)(C)c1ccc(O)cc1`, the outcome was inactive.

Regarding `Cc1ccc2c(c1N)C(=O)c1ccccc1C2=O`, the AC50 is 5.4 µM (active).

Consider `CCC1(c2ccccc2)C(=O)N=C(O)NC1=O` (stereo not given), for which the result was inactive.

As for `CCCCOCCOP(=O)(OCCOCCCC)OCCOCCCC`, the result was inactive.

`Cc1c([N+](=O)[O-])cc2c(c1[N+](=O)[O-])C(C)(C)CC2(C)C`: the AC50 is 8.05 µM (active).

Take `c1ccc2c(c1)Nc1ccccc1S2`: the outcome was inactive.

Take `O=C(O)C(Cl)Cl`: the result was inactive.

In the case of `c1ccc(OP(Oc2ccccc2)Oc2ccccc2)cc1`, the outcome was inactive.

As to `C=CC(=O)OCC(CC)(COC(=O)C=C)COC(=O)C=C`, the AC50 is 3.18 µM (active).

With `CC(Cl)CN(C)C` (stereo not given), the outcome was inactive.

Regarding `COC(=O)C(F)(F)C(F)(F)OC(F)(C(F)(F)F)C(F)(F)OC(F)=C(F)F` (stereo not given), the outcome was inactive.

Take `Cc1cccc(N)c1`: the outcome was inactive.

In the case of `O=C(O)C(F)(OC(F)(F)C(F)(F)C(F)(F)F)C(F)(F)F` (stereo not given), the outcome was inactive.

On to `OCC1CO1` (stereo not given), for which the outcome was inactive.

As to `CCOP(=S)(OCC)SCSCC`, the result was inactive.

Take `O=S1(=O)OCC2C(CO1)C1(Cl)C(Cl)=C(Cl)C2(Cl)C1(Cl)Cl` (stereo not given): the outcome was inactive.

On to `CCCCCCCc1ccc(O)cc1`, for which the AC50 was 32.1 µM (active).

`O=[N+]([O-])c1ccccc1`: the outcome was inactive.

With `CC(Cl)(Cl)C(=O)O`, the outcome was inactive.

For `CCOP(=S)(Oc1ccc([N+](=O)[O-])cc1)c1ccccc1` (stereo not given), the result was inactive.

Take `N#Cc1cc([N+](=O)[O-])ccc1N`: the result was inactive.

On to `c1cc2c3c(cccc3c1)CC2`, for which the result was inactive.

Regarding `CCOP(=S)(OCC)SCSc1ccc(Cl)cc1`, the result was inactive.

`OCC(F)(F)OC(F)(F)C(F)(F)OC(F)(F)C(F)(F)OC(F)(F)CO`: the AC50 was 45.5 µM (active) and 30 µM (active).

`CCOS(=O)(=O)OCC`: the outcome was inactive.

`Nc1ccc(Cl)cc1`: the result was inactive.

In the case of `O=P(OCC(Br)CBr)(OCC(Br)CBr)OCC(Br)CBr` (stereo not given), the outcome was inactive.

As to `C=CC(=O)OCC(F)(F)C(F)F`, the AC50 is 44.9 µM (active) and the result was inactive.

For the molecule `Cc1ccc([N+](=O)[O-])cc1C`, the outcome was inactive.

Take `CCCCC(CC)COC(=O)c1c(Br)c(Br)c(Br)c(Br)c1C(=O)OCC(CC)CCCC` (stereo not given): the outcome was inactive.

As to `CCCCc1ccccc1`, the result was inactive.

Regarding `Nc1ccc2ccccc2c1`, the result was inactive.

One may read the AC50 as the midpoint of the concentration-response curve, whichever way the signal moves.
